# Measured values as given in PubChem BioAssay AID743467 (Broad Institute, 2014).
# Some of the results follow. Inconclusive results are not listed. Values without a mark were called inactive.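 The calls were made as follows: active = compound lowering PGC-1a expression with fitted half-maximal concentration at most twice its top tested dose; inconclusive = flat curve with moderate opposite-direction effect, or poor fit; inactive = the rest.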
# Assay: hepatocyte PGC-1a gene expression decrease – cell-based, primary mouse hepatocytes, RT-qPCR, cherry-pick, PGC-1a acetylation activator project, dose response (AID 743467);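 also: 0% = neutral control wells median and 100% = positive control wells median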
# Settings: PGC-1a mRNA qPCR, forskolin, top dose 26 µM, hits give high values; at 26 µM unless noted
row,SMILES,max activity (PGC-1a expression decrease)
1,Cc1cc(C(=O)NNS(=O)(=O)c2ccccc2C(F)(F)F)nn1C(C)(C)C,22.5% [at 0.0012 µM]
2,Cc1cc(C)c2c(-n3cccc3)c(C(=O)NNS(=O)(=O)c3ccc(F)cc3)sc2n1,82.5% [at 8 µM]
3,Cc1ccc(OCC(=O)NCCCNC(=O)c2cccnc2)cc1C,111%
4,COc1ccc(-n2nnnc2CNC(=O)c2ccc3ccccc3c2)cc1,86.6% [at 0.0038 µM]
5,CCCCC(=O)Nc1ccc(C(=O)NCCCn2ccnc2)cc1,68.4% [at 0.011 µM]
6,CCOc1ccccc1CN1CCN(C2CCC2)CC1CCO (centres undefined),28.9% [at 8 µM]
7,O=C(NCc1ccccc1)C(c1ccccc1)N(C(=O)c1csnn1)c1ccc(F)cc1 (centres undefined),114% [at 8 µM]
8,COc1ccc(Nc2nnc(C)c3ccccc23)cc1,52.1%
9,CC(C)CCNc1nc(N2CCCC2)c2c(c1C#N)CCN(C)C2,56.4%
10,O=C(NCCC1CCCCN1S(=O)(=O)c1cccs1)C(=O)Nc1ccc(F)cc1F (centres undefined),63.6%
11,O=S(=O)(NCc1ccccc1Br)c1ccccc1Br,65.1%
12,CCC(C)(C)n1nnnc1C(c1ccccc1OC)N1CCSCC1 (centres undefined),74.7%
13,CCOC(=O)c1c(NC(=O)CSc2cn(CC)c3ccccc23)sc2c1CCC2,60.3%
14,CCOC(=O)c1c(-c2ccc(C)cc2C)csc1NC(=O)CSc1nnnn1C,87% [at 8 µM]
